Compounds with a hit are over-represented: about 3% of the library has one in this group of screens.
MITF act: activators of MITF-driven TRPM1 promoter reporter, primary screen, cell-based, SK-MEL-5, luciferase, single point; SK-MEL-5 TRPM1-promoter luciferase, 24 h; % of positive control, neutral wells = 0; actives 0.75% (n = 300,000); AID 588334, 2011; activation, % at 12.5 µM;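 active = mean activation of at least 80% with every replicate also reaching 80%; inconclusive = mean reaches 80% but some replicate falls short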
EBV LMP1 NFkB: EBV LMP1-driven NF-kappaB luciferase reporter inhibitors, primary screen, cell-based, luminescence, single point. LMP1-induced NF-kappaB luciferase reporter cells. inhibition, % at 12.5 µM. actives 0.69% (n = 350,000). AID 504558, 2011; in the data active = inhibition above about 41%; inconclusive = no clear call, values can overlap the other calls
TWEAK-Fn14 inh: inhibitors of TWEAK-Fn14 signaling, primary screen, luciferase reporter cells, uHTS; TWEAK-stimulated Fn14 reporter cells, luciferase luminescence, 8 h; inhibition, % at 10 µM; actives 2% (n = 360,000); AID 1159606, 2016; in the data active = inhibition above about 50%
MITF TRPM1 inh: inhibitors of MITF-dependent TRPM1 promoter reporter, primary screen, cell-based, SK-MEL-5, single point, luciferase; AID 488899, 2010; SK-MEL-5 TRPM1 promoter luciferase, 24 h; actives 0.83% (n = 330,000); inhibition, % at 12.5 µM;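 active = mean inhibition across replicates of 60% or more, whatever share of single replicates reaches that level; inconclusive = some that reach 60%, reason not given; inactive = mean inhibition across replicates below 60%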
TROY signal inh: inhibitors of TROY-driven NF-kB signaling, primary screen, Q293 LMP1-TROYcd cells, NF-kB luciferase, uHTS | AID 1347056, 2019 | Q293 LMP1-TROYcd NF-kB luciferase reporter, 4 h | inhibition, % at 10 µM | actives 0.98% (n = 360,000);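 active = compounds whose plate-normalised and pattern-corrected inhibition of the luciferase reporter signal at the single screening dose is 50% or more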
LGR2 inh: inhibitors of bursicon-induced LGR2 CRE-luciferase signal, primary screen, cell-based, HEK293, CRE-luciferase reporter, bursicon stimulation. Drosophila bursicon receptor LGR2 (rickets). bursicon-stimulated, 4 h. inhibition, % at 9.99 µM. actives 0.35% (n = 380,000). AID 720647, 2013;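 active = drop in luminescence signal, shown as inhibition above about 50% in the replicate tests, limit read from the data, passing the limit was not always enough; inconclusive = probably only some replicates passing the limit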;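 also: agonist challenge used bursicon conditioned medium at about half maximal strength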
Each line names hits and unclear results; the compound was inactive in the other large screens; ! = not active in a repeat.

CCOC(=O)c1ccc(NC(=O)C2CC3CCC2C3)cc1 (stereo unspecified)	none (no result: MITF act, EBV LMP1 NFkB, MITF TRPM1 inh)
Fc1cccc(Cl)c1CSc1ncn[nH]1	TROY signal inh 78 (no result: MITF act, LGR2 inh)
O=C(Nc1ccc(N2CCN(c3ccc(C(F)(F)F)cn3)CC2)nc1)c1cccs1	none (no result: LGR2 inh)
COCc1cc(=O)[nH]c(SCCS(=O)(=O)c2ccc(Cl)cc2Cl)n1	TWEAK-Fn14 inh 55
CO[C@H](CN(C)Cc1nccs1)[C@@H](C)CN([C@@H](C)CO)S(=O)(=O)c1ccc(C)cc1	none (no result: MITF act, EBV LMP1 NFkB, TWEAK-Fn14 inh, MITF TRPM1 inh, TROY signal inh)
Cc1ccc(-c2nnc(NCc3nc4ccccc4[nH]3)c3ccccc23)cc1S(=O)(=O)N1CCOCC1	TWEAK-Fn14 inh 66 (no result: LGR2 inh)
COc1ccc(/C=C/C(=O)c2ccccc2)cc1COc1ccc(F)cc1	none
Cn1c(CNc2ccccc2)nc2ccccc21	none
CC(=O)Nc1ccc(NC(=O)C(C)OC(=O)/C(C#N)=C/c2ccc(N(C)C)cc2)cc1 (stereo unspecified)	MITF act 81
CCOC(=O)N1CCN(c2ncnc3scc(-c4ccc(Cl)cc4)c23)CC1	none (no result: LGR2 inh)
COc1ccc(C(CC(=O)N2CCOCC2)C(C)C)cc1 (stereo unspecified)	TWEAK-Fn14 inh 80
COc1ccc(-c2cc(C(=O)Nc3ccccc3F)on2)cc1	MITF act 95
Oc1cccc(N2Cc3ccccc3C2)c1	none (no result: LGR2 inh)
N#C/C(=N\Nc1cccc([N+](=O)[O-])c1)C(=O)c1ccc(Br)cc1	TWEAK-Fn14 inh 52
CCCCOc1cc(NCc2ccccc2)c2ncn(C(C)C)c2c1	LGR2 inh 68.1
Cc1sc(NC(=O)Cc2ccc3c(c2)OCO3)nc1-c1ccc2c(c1)CCN2C(=O)c1ccccc1F	TWEAK-Fn14 inh 51
CNC[C@H]1Oc2c(NS(=O)(=O)c3ccc(C)cc3)cccc2C(=O)N([C@@H](C)CO)C[C@@H]1C	none (no result: MITF act, EBV LMP1 NFkB, TWEAK-Fn14 inh, MITF TRPM1 inh, TROY signal inh)
O=C(NNc1ccccc1[N+](=O)[O-])Nc1ccc(Cl)c(Cl)c1	TROY signal inh 55 (no result: LGR2 inh)
COc1ccc(-c2ccccc2[C@@H]2[C@H](C#N)N(C(=O)c3cccnc3)[C@H]2CO)cc1	none (no result: MITF act, EBV LMP1 NFkB, TWEAK-Fn14 inh, MITF TRPM1 inh, TROY signal inh)
O=[N+]([O-])c1cc(/C=N\O)ccc1Oc1ccc(F)cc1	EBV LMP1 NFkB 65
COc1ccc(-n2cc(CN(C)C3CCOCC3)c(-c3cccc(F)c3)n2)cc1	none
CCS(=O)(=O)c1ccc(C=NNc2nc3ccccc3o2)cc1	MITF act 104
Cc1c(/C(O)=C2/C(=O)C(=O)N(CCN3CCOCC3)C2c2ccco2)cnn1-c1ccccc1 (stereo unspecified)	TWEAK-Fn14 inh 85.4, TROY signal inh 74.0
O=C(CSCc1ccccc1Cl)Nc1ccc2c(c1)OCCO2	MITF act 134.5 (no result: LGR2 inh)
O=C(O)c1ccc(N=NNc2cccc([N+](=O)[O-])c2)cc1	none
C[C@@H]1CCCCO[C@H](CN(C)Cc2ccncc2)[C@H](C)CN([C@H](C)CO)C(=O)c2cc(NC(=O)c3ccccc3)ccc2O1	none (no result: MITF act, EBV LMP1 NFkB, TWEAK-Fn14 inh, MITF TRPM1 inh, TROY signal inh)
Oc1ccc(C[C@H]2CNC(=S)N2CC2CCCN2C[C@H](Cc2ccc(O)cc2)N2C[C@H](Cc3ccc(O)cc3)N(CC3CCCCC3)C2=S)cc1 (stereo partly specified)	TWEAK-Fn14 inh 96
COc1ccc(-n2cc(CNCC3CCOCC3)c(-c3cccc(F)c3)n2)cc1	TWEAK-Fn14 inh 84
O=S(=O)(c1ccc(N=C2NN=C(c3cc(F)ccc3F)CS2)cc1)N1CCOCC1	TWEAK-Fn14 inh 81
Oc1ccc(-c2nc3c4c(ncn3n2)-c2ccccc2CC42CCCC2)cc1	TWEAK-Fn14 inh 77.1
Cc1ccc(-n2nnnc2-c2cnc(N3CCCC3)nc2C(F)(F)F)cc1	none (no result: LGR2 inh)
Cc1cccc(NC2=C(NC(=O)c3ccccc3)C(=O)c3ccccc3C2=O)c1	MITF TRPM1 inh inconclusive
O=C(NCCCN1CCOCC1)[C@@H]1N[C@@H]2c3ccc(C4=CCCC4)c(=O)n3C[C@@H]2[C@H]1CO	none (no result: MITF act, EBV LMP1 NFkB, TWEAK-Fn14 inh, MITF TRPM1 inh, TROY signal inh)
CCOC(=O)c1sc(-c2ccc(OC)cc2)cc1N	MITF act 99 (no result: LGR2 inh)
COc1ccc(S(=O)(=O)Nc2ccc3c(c2)C(=O)N([C@H](C)CO)C[C@H](C)[C@H](CN(C)S(=O)(=O)c2ccc(OC)cc2)OCCCC[C@H](C)O3)cc1	none (no result: MITF act, EBV LMP1 NFkB, TWEAK-Fn14 inh, MITF TRPM1 inh, TROY signal inh)
CNC(=O)c1[nH]cnc1C(=O)N[C@@H](CCCCNC(=O)OC(C)(C)C)C(=O)OC(C)(C)C	EBV LMP1 NFkB 44
CCOc1cc(CNCCc2ccc(S(N)(=O)=O)cc2)ccc1OCc1ccc(Cl)cc1	TWEAK-Fn14 inh 86, MITF TRPM1 inh 92 (no result: LGR2 inh)
Cc1ccc(NC(=O)CN(c2ccc(Cl)cc2)S(=O)(=O)c2cc([N+](=O)[O-])ccc2Cl)cc1	none
Cc1cc(C(=O)COC(=O)c2nccnc2N)c(C)n1C	none
COc1ccc2c3c(n(C)c2c1)[C@@H](CO)N(C)CC31CN(C(=O)C2CCC2)C1	none (no result: MITF act, EBV LMP1 NFkB, TWEAK-Fn14 inh, MITF TRPM1 inh, TROY signal inh)
Cc1ccc(NS(=O)(=O)c2cc(NC(=O)C(C)Oc3ccccc3)ccc2C)c(C)c1 (stereo unspecified)	none
COc1ccc(-c2cc(C#N)nc(Cl)n2)cc1	MITF TRPM1 inh 66, TROY signal inh 80 (no result: MITF act)
CCC(=O)Nc1cccc(-c2cnc3ccccc3n2)c1	none (no result: MITF act)
O=c1oc2ccccc2cc1NCc1ccccc1O	MITF act 96
COc1cccc(COC(=O)c2cc(S(=O)(=O)N3CCOCC3)ccc2Cl)c1OC	TWEAK-Fn14 inh 85
c1ccc(C(CN2CCOCC2)c2ccccc2)cc1	none (no result: LGR2 inh)
Nc1ccccc1SCC(=O)Nc1ccc2c(c1)OCCO2	TWEAK-Fn14 inh 67.7, TROY signal inh 57.9
CN(C1=C(N2CCOCC2)C(=O)c2ccccc2C1=O)c1ccccc1	none
CCOC(=O)C1CCCN(C(=O)c2ccc3nc(-c4cccc(OC)c4)oc3c2)C1 (stereo unspecified)	TROY signal inh 68.2
Cc1ccc(N=Cc2ccccc2O)cc1Cl	TWEAK-Fn14 inh 59
NC(=O)c1ccsc1NC(=O)c1cc(=O)c2ccccc2o1	MITF act 130
Cc1cccc2cccnc12	none
O=S(=O)(c1ccccc1F)N1CC[C@@H]2[C@H]1c1cc(-c3cccc(F)c3)ccc1N[C@@H]2CO	LGR2 inh 97 (no result: MITF act, EBV LMP1 NFkB, TWEAK-Fn14 inh, MITF TRPM1 inh, TROY signal inh)
O=C(Nc1nnc(C2CCCCC2)s1)C1CC(=O)N(c2ccccc2)C1 (stereo unspecified)	none
O=C(O)CSc1ncnc2sc3c(c12)CCCC3	none
O=C(Nc1ccc(-n2ccc(C(F)(F)F)n2)cc1)Nc1cccc(Cl)c1	TWEAK-Fn14 inh 72
Nc1ncc([N+](=O)[O-])c(N2CCCCCC2)n1	TWEAK-Fn14 inh 75

Bioassay records: PubChem BioAssay, several laboratories
